This note sets out measurements from ChEMBL document CHEMBL5308541, “MAIP: An Open-Source Tool to Enrich High-Throughput Screening Output and Identify Novel, Druglike Molecules with Antimalarial Activity” (ACS Med Chem Lett, 2023).

The whole screen tested about 4,800 compounds, of which about 420 (8.8%) showed an effect of 50% or more. The entries come from a sample that favours strong results as a whole.

The subject of the assay is Plasmodium falciparum. Briefly: Confirmatory screen in NF54 nanoGlo assay, in single point, at 2uM, 72h. The format is functional, Erythrocyte. The following applies: timepoint 72 hour.
The term % Inhibition denotes the relative decrease from the control value, in per cent. In the case of `Cc1cnccc1NCCNCc1cnc(N2CCCCC2)nc1`, the “% Inhibition” value is 61%.

Consider `CN(C)CCN1CCC(CNCc2ccc3ncccc3c2)CC1`, for which the “% Inhibition” value was 5%.

With `OCCN1CCC(NCCc2cc(Cl)cc(Cl)c2)CC1`, the “% Inhibition” value is 28%.

Turning to `CCN(Cc1cnn(-c2cccc(Cl)c2)c1)CC1CCN(C2CCN(C)CC2)CC1`, the “% Inhibition” value is reported as 79%.

As to `c1ccc(CCC23CN(Cc4ccccn4)CC2CN(Cc2ccns2)C3)cc1` (stereo not given), the “% Inhibition” value is reported as 88%.

Regarding `O=C1CN(C(=O)c2ccnc3ccccc23)CCN1Cc1ccccc1F`, the “% Inhibition” value was 53%.

In the case of `COc1ccc(-c2cncc(C(=O)NCC3CCN(CCN(C)C)CC3)c2)cc1`, the “% Inhibition” value turned out to be 94%.

`Brc1cccc(NCCNC2CCN(Cc3cccnc3)CC2)c1`: the “% Inhibition” value turned out to be 36%.

In the case of `COc1ccc2cc(NC(=O)c3cc(-c4c(C)nn(C)c4C)[nH]n3)cnc2c1`, the “% Inhibition” value is reported as 73%.

Turning to `CNc1nc(C)c(-c2ccnc(Nc3cccc(S(C)(=O)=O)c3)n2)s1`, the “% Inhibition” value came to 58%.

In the case of `CN1CCC(Oc2ccc(NC(=O)c3cn4ccnc4s3)cn2)CC1`, the “% Inhibition” value was 86%.

Take `O[C@H]1CCN(Cc2ccccc2CNc2cccc(-n3ccnc3)n2)C1`: the “% Inhibition” value is recorded as 94%.

`CC(C)c1ccc(-c2nc(CN3CCCCC3)cc(CN3CCCCC3)c2O)cc1`: the “% Inhibition” value is given as 93%.

In the case of `c1ccc2c(Nc3ccc4[nH]cnc4c3)c3ccccc3nc2c1`, the “% Inhibition” value came to 98%.

For `Cc1cc(N2CCC(Nc3ccnc4ccncc34)CC2)nc(C)n1`, the “% Inhibition” value turned out to be 9%.

Consider `Fc1ccc(N2CCC(N[C@@H]3COC4(CCNCC4)C3)CC2)cc1F`, for which the “% Inhibition” value came out at 13%.

Regarding `Cc1ccn2cc(-c3ccc(N4CCC(NCc5cccnc5)CC4)cc3)nc2c1`, the “% Inhibition” value is listed as 60%.

With `NCC1(O)CCN(c2ccnc3cc(F)c(Cl)cc23)CC1`, the “% Inhibition” value is given as 94%.

For the compound `c1cncc(-c2ccc(CNC3CCN(Cc4cccs4)CC3)cc2)c1`, the “% Inhibition” value stood at 45%.

Turning to `COc1ccc2c(N3CC[C@H](CN4CCCC4)C3)ccnc2c1`, the “% Inhibition” value was found to be 99%.

Regarding `CCCN(CCN1CCN(CC)CC1)c1nc(-c2ccccn2)nc2c1CCC2`, the “% Inhibition” value is listed as 6%.

As to `COc1ccccc1-c1csc(C2CCN(CC[C@H]3CCCN3C)CC2)n1`, the “% Inhibition” value is 26%.

As for `c1cc(CNC2CCN(C[C@H]3CCOC3)CC2)c2cc[nH]c2c1`, the “% Inhibition” value is -7%.

As for `Cc1ccc2nc(-c3cccc(NC(=O)c4ccc(OC(F)(F)F)c(Cl)c4)c3)[nH]c2n1`, the “% Inhibition” value came to 72%.

On to `Clc1cccc(N2CC[C@H](CNC3CCN(Cc4ccco4)CC3)C2)c1`, for which the “% Inhibition” value is reported as 66%.

In the case of `CN(CCCn1ccnc1)c1ccnc2cc(Br)ccc12`, the “% Inhibition” value is 99%.

As to `Cc1cc(NC[C@H](O)COc2ccc(F)cc2)nc2ccccc12`, the “% Inhibition” value came out at 76%.

As to `OC1(c2ccc(Cl)cc2)CCN(C[C@@H]2CCCN3CCCC[C@H]23)CC1`, the “% Inhibition” value came out at 73%.

As for `COCCN1CC[C@H](CN(C)c2ccnc3cc(Cl)ccc23)C1`, the “% Inhibition” value was 98%.

Take `CN1CCN(CCc2ccc(N[C@H]3CCCN(Cc4ccccc4)C3(C)C)cc2)CC1`: the “% Inhibition” value worked out at 10%.

On to `CCOc1ccc2nc(CN(CC)CC3CCN(C4CCN(C)CC4)CC3)ccc2c1`, for which the “% Inhibition” value stood at 82%.

In the case of `CN(C)C1CCN(CCN[C@H]2CCc3ccc(F)cc32)CC1`, the “% Inhibition” value is recorded as 85%.

Consider `CCC1(NC(=O)c2cc(C)c3ccccc3n2)CCOCC1`, for which the “% Inhibition” value was found to be 10%.

Take `Cn1cncc1[C@@H]1CNC[C@H]1CNC(=O)c1ccccc1NC1CCCCC1`: the “% Inhibition” value was found to be 79%.

On to `CN(C[C@H](O)COc1ccccc1CN1CCC(c2ccncc2)CC1)C1CCCCC1`, for which the “% Inhibition” value stood at 39%.

Regarding `CCN1CCC[C@H](Nc2cccc(-n3ccnc3)n2)C1`, the “% Inhibition” value came out at 33%.

In the case of `O=C(NCc1cccc(-c2cccnc2)c1)N[C@H]1CCN(C2CCCCC2)C1`, the “% Inhibition” value is given as 48%.

Take `CN(C[C@H](O)COc1cccc(CNCCCOc2cccnc2)c1)C1CCCCC1`: the “% Inhibition” value was 30%.

As to `CC1(N2CCC2)CCC(NC[C@H]2CCN(Cc3ccccc3)C2)CC1` (stereo not given in full), the “% Inhibition” value is listed as 66%.

With `O[C@H](COc1ccccc1CNCc1cc(-c2ccccc2)[nH]n1)CN1CCCCC1`, the “% Inhibition” value was found to be 80%.

Turning to `CN(c1ccccc1)c1ccc(CN2CCN([C@H]3CCNC3)CC2)cc1`, the “% Inhibition” value is on record as 54%.

Consider `COC(CN(Cc1nc(N)nc(Nc2ccc(C)cc2)n1)Cc1nc(N)nc(Nc2ccc(C)cc2)n1)OC`, for which the “% Inhibition” value amounted to 84%.

In the case of `COc1ccc(CNCc2cc3ccccc3[nH]2)cc1CN(C)C`, the “% Inhibition” value was determined as 59%.

On to `Cc1cc(NCCCN2CCC[C@H](O)C2)c2cc(F)ccc2n1`, for which the “% Inhibition” value is listed as 28%.

In the case of `Cc1cc(N2CCC(NCCc3c[nH]cn3)CC2)nc(-c2ccccc2)n1`, the “% Inhibition” value is on record as 17%.

`Cc1ccc2nc(NC[C@H]3CCN(C4CC4)C3)cc(C)c2c1`: the “% Inhibition” value was 93%.

Consider `Cc1cnccc1NCCNCc1cccc(OCCCCN2CCOCC2)c1`, for which the “% Inhibition” value came out at 95%.

On to `CN1CCN(CC2CCN(c3ccnc4ccccc34)CC2)CC1`, for which the “% Inhibition” value was determined as 99%.

With `CN(C)CCN1CCC(NC2CCC(O)(c3cccc(Cl)c3)CC2)CC1` (stereo not given), the “% Inhibition” value is on record as 30%.

`O=C(NCC1CC1)c1cc2c(OCc3ccc(Cl)cc3)cccc2[nH]1`: the “% Inhibition” value worked out at 57%.
